High-throughput results as filed in PubChem.
In the library only some 21% were active in any assay of this set; here they are far more common.
Cycloheximide cs: counter-screen hit for Shiga toxin inhibitors, cycloheximide; max response, %; cell reporter, cycloheximide protein synthesis inhibition counterscreen; 300,000 compounds, 12% hits; in the data active = max response mostly above about 13%, no sharp cut-off; inactive = mostly below about 14%; note: read at 38.3 µM for the half of the compounds with a filed dose; 0% is about no effect
NS1 inh: inhibitors of influenza NS1 protein function; AID 2326; 270,000 compounds, 0.4% hits; Potency, µM (top dose mostly 46.1 µM), without a hit: at the top dose activity, positive = more growth; note: potency is the fitted concentration of half-maximal effect; actives are rising curves; nearly all actives have a fitted effect of over 50% in size
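Read-out: OD600 growth recovery of NS1-expressing budding yeast. Cells grown overnight at 30C in -URA glucose medium, washed, resuspended and diluted 1:100 in 2% galactose assay medium, pH 6.0. Same strain lacking NS1 served as positive control.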
SARS PLpro yeast: blocks SARS-CoV papain-like protease in a yeast assay. S. cerevisiae expressing SARS-CoV PLpro, growth rescue. Potency, µM (titrated, usually from 32.9 µM), without a hit: at the top dose activity, positive = growth rescue, actives largely listed as activators. 330,000 compounds, 0.19% hits; note: potency is the fitted concentration of half-maximal effect; 0% is about no effect; nearly all actives have a fitted effect of over 55% in size
Pf growth 96h: inhibits malaria parasite growth, 96 h. P. falciparum luciferase reporter growth, 96 h. AID 504834. 320,000 compounds, 6.9% hits. Potency, µM (top dose mostly 28.7 µM), inactives show at the top dose activity change, negative = inhibition, most hits filed as inhibitors; active = well fitted inhibition curve with a large enough effect; inconclusive = small, poorly fitted or top-dose-only effect, or another doubt; inactive = no such curve, though single readings can be large or run the other way; note: potency is the fitted concentration of half-maximal effect; % is set by controls: 0 for no effect and ±100 for the full control effect
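Two parasite generations (96 h, 37 C, 5% CO2) of compound exposure in infected erythrocytes (0.05% parasitemia, 2% hematocrit). Luciferase-reporter P. falciparum; decreased luminescence indicates inhibited growth, aimed at apicoplast-acting delayed death.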
Shiga toxin inh: Shiga toxin inhibition | AID 2315 | Vero cells, Shiga toxin protein synthesis inhibition reporter | inhibition, % at 38.7 µM | 290,000 compounds, 9.2% hits; in the data active = inhibition mostly above about 28%, no sharp cut-off; inactive = mostly below about 43%; note: 0% is about no effect
Pf growth 48h: P. falciparum growth inhibition at 48 hours (one generation). P. falciparum luciferase growth in erythrocytes, 48 h. Potency, µM (top dose mostly 28.7 µM), inactives show at the highest dose activity change, negative = inhibition, most hits filed as inhibitors. 310,000 compounds, 5.9% hits. AID 504832; active = well fitted inhibition curve with a large enough effect; inconclusive = small, poorly fitted or top-dose-only effect, or another doubt; inactive = no such curve, though single readings can be large or run the other way; note: potency is the fitted concentration of half-maximal effect; % is set by controls: 0 for no effect and ±100 for the full control effect
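A one-generation exposure of luciferase-tagged malaria parasites in RPMI 1640/Albumax erythrocyte culture, 37 C and 5% CO2. Inhibition is inferred from decreased luminescence after adding detection reagent.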
Active calls of the source: *; ? = inconclusive; · = no result shown; [ ] = remark or other dose. Unless noted, calls come from the whole dose curve.

SMILES | Cycloheximide cs | NS1 inh | SARS PLpro yeast | Pf growth 96h | Shiga toxin inh | Pf growth 48h
CC(C)Nc1ccc(C(CC(N)=O)NC(=O)c2ccc(Br)cc2)cc1[N+](=O)[O-] (centres undefined) | -4 | 2% | 3% | 8% | -11 | 2%
O=C(COC(=O)/C=C/c1ccccc1[N+](=O)[O-])NC1CC1 | 10 | · | 2% | -3% | -7 | -2%
COC(=O)c1ccc(/C=C/C(=O)c2ccc(OC)cc2)cc1 | 25* | -17% | 1% | -20% | 54 | 10%
CC1CN(C(=O)CCC(=O)NCc2ccc(Cl)cc2)c2ccccc2O1 (centres undefined) | 3 | -15% | -2% | 4% | -3 | -16%
COc1ccc(CN2C3CCC2CC(NC(=O)c2cc(OC)c(OC)c(OC)c2)C3)cc1 (centres undefined) | -2 | 14% | 4% | ? | · | ?
COc1ccc(CC(=O)N/N=C/C=C/c2ccc3c(c2)OCO3)cc1OC | 2 | 5% | -1% | -13% | 2 | -9%
CCCCS(=O)CC(CS(=O)CCCC)OC(=O)c1ccc(C)cc1 (centres undefined) | -3 | 3% | 0% | 15% | -4 | 4%
CC(C)c1ccc(C(CC(=O)O)NC(=O)c2cccs2)cc1 (centres undefined) | -4 | · | 1% | 25% | 5 | -2%
CC(=O)Nc1cc(ON=C(C)C)cc([N+](=O)[O-])c1 | -4 | 4% | -7% | -33% | -9 | 33%
CC(C)(C)c1ccc(-c2conc2N)cc1 | 48* | -99% | -31% | · | 111* | 252%
Cc1ccc2nc(NC(=O)Cn3nc(C)c([N+](=O)[O-])c3C)sc2c1 | -2 | 13% | -11% | -3% | -8 | -6%
O=c1n(Cc2ccccc2)nc2n1-c1ccccc1SC2 | 28* | -7% | -2% | 8% | 49* | ?
O=C(Nc1ccc(Cl)cc1)N1CCSc2ccccc21 | 35* | -7% | -2% | ? | 27 | ?
CN(CC(=O)NCCc1ccc(F)cc1)Cc1cccs1 | 28* | · | 1% | 12% | 26 | 28%
O=C(Nc1ccncc1)c1cc(S(=O)(=O)N2CCCC2)ccc1Cl | · | · | 2% | · | · | ·
O=c1oc2ccccc2cc1-c1nc2c(s1)CCCC2 | 31* | -3% | -8% | 164% | 56* | 279%
COCCn1c(SCc2cccc([N+](=O)[O-])c2)nc2ccccc2c1=O | -6 | -9% | -3% | ? | -3 | 9.3µM*
COc1ccc(S(=O)(=O)N(C)CC(=O)N2CCCC2)cc1OC | -1 | -2% | 1% | 55% | 14 | 0%
COc1cccc(-c2nnc(-c3ccc(C)o3)o2)c1 | 27* | 3%[9.22 µM] | -5% | 67% | 29* | 126%
CCOc1ccc(N(C)S(=O)(=O)c2cc(-c3cc(C)no3)ccc2CC)cc1 | 12 | 3% | -4% | -19% | -7 | 12µM*
COc1cccc(C2CC(c3ccc(Br)cc3)=NN2C(=O)c2ccncc2)c1OC (centres undefined) | 5 | · | -2% | ? | 42 | 12µM*
COc1ccccc1CNC(=O)CCSCc1cccc(Cl)c1 | -3 | -2% | 5% | 1.2µM* | -9 | 3%
O=C(CN1C(=O)S/C(=C\c2ccc(C(=O)O)cc2)C1=O)Nc1ccccc1 | -3 | 1% | 1% | -2% | · | 26%
O/N=C/c1ccn(-c2ccc(Br)cc2)c1 | 40* | · | -3% | 176% | 69* | 68%
Cc1cc(C)n2c(SCC(=O)Nc3ccc(F)cc3)nnc2n1 | -2 | 0% | 0% | -9% | -14 | 107%
COc1ccc(C2CC(c3ccc(F)cc3)=NN2c2ccccc2)cc1OC (centres undefined) | 26* | 13% | -7% | ? | 90* | ?
CN1CCC(N(C)S(=O)(=O)c2ccc(NC(=O)COc3cccc(C(F)(F)F)c3)cc2)CC1 | · | · | 1% | 13µM* | · | ?
CC(=O)Nc1ccc(NC(=O)Nc2ccc(C)c(C)c2)cc1 | 2 | 1% | 1% | 44% | 22 | 17%
COc1ccc(-c2nc3ccccc3c(=O)n2CCN2CCOCC2)cc1 | 2 | ? | -1% | ? | 12 | 6%
